# Luc counter – Kinase-Glo luciferase inhibition (counter-screen); Q27757; Kinase-Glo luciferase, ATP luminescence, 8 min; Potency, µM (highest dose often 38.3 µM), without a hit: top-dose activity change, negative = inhibition, most hits filed as inhibitors; 200,000 compounds, 0.28% hits; also: nearly all actives have a fitted effect of over 60% in size
#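 Recombinant Kinase-Glo luciferase, 10 uM ATP (linear range), luciferin; imidazole pH 7.2 / KCl / MgCl2 / Tween / BSA buffer; 8 min RT; luminescence.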
# NPSR antagonist – neuropeptide S receptor (human) antagonism, cAMP. Q6W5P4. CHO-NPSR cells, cAMP TR-FRET, antagonist mode. Potency, µM (series often up to 38.3 µM), for inactives: at the highest dose activity change, negative = inhibition, most hits filed as inhibitors. 220,000 compounds, 1% hits. AID 1461; also: nearly all actives have a fitted effect of over 50% in size
# Target sequence (Q6W5P4 whole entry, looked up): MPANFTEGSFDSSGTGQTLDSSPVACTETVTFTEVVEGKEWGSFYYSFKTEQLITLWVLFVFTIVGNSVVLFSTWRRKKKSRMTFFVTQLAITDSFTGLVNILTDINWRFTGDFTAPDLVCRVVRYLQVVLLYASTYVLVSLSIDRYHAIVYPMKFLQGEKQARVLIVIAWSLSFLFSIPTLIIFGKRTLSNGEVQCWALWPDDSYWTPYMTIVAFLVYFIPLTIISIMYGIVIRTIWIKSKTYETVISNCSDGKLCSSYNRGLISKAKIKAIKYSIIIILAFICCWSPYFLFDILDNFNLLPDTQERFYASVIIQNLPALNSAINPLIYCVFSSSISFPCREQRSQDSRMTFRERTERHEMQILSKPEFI
# Tau fibril FP – tau fibrillization inhibition (FP) | K18 P301L tau heparin fibrillization, Alexa594 FP, 6 h | Potency, µM (doses to about 57.7 µM), without a hit: at the highest dose activity, negative = inhibition, actives largely listed as inhibitors | 280,000 compounds, 0.39% hits; also: nearly all actives have a fitted effect of over 55% in size
# Target sequence (P10636 561-689 P618L limits assumed): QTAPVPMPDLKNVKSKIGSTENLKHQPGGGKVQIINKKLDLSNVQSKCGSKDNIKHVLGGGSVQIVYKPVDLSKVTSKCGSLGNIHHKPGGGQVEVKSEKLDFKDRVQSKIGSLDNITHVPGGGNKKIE
#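 Compound effects on tau fibrillization are measured by Alexa 594 fluorescence polarization (ex 555, em 632 nm). K18 P301L tau is used at 15 uM with 0.24 uM labeled tracer, and 20 uM heparin induces aggregation over 6 hr at 37 C.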
# Tau fibril ThT – tau fibrillization inhibition (ThT binding); 270,000 compounds, 2.1% hits; recombinant tau K18 P301L, heparin-induced fibrillization, ThT fluorescence; Potency, µM (series often up to 57.4 µM), inactives show top-dose activity, negative = inhibition, actives largely listed as inhibitors; P10636; also: nearly all actives have a fitted effect of over 55% in size
#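 Heparin-induced fibrillization of the P301L-mutant K18 repeat-domain fragment of human tau was followed by ThT binding in quantitative high-throughput format.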
# Tau fluor counter – counter-screen for tau fibril formation inhibitors; tau K18 P301L Alexa594 fluorescence, heparin fibrillization; Potency, µM (doses to about 57.7 µM), inactives show at the top dose activity change, negative = decrease; 280,000 compounds, 0.93% hits; AID 1463; also: nearly all actives have a fitted effect of over 55% in size
#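 Human tau K18 P301L (15 uM unlabeled, 0.24 uM Alexa 594-labeled) in 100 mM sodium acetate pH 7 with 20 uM heparin, 6 hr at 37 C. ThT 30 uM added, 1 hr ambient; Alexa 594 FP and total fluorescence read at 555/632 nm.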
# * = called active by the depositor; ? = inconclusive; · = no result shown; [ ] = dose if it differs, or a comment. An excerpt weighted towards active compounds, which were near 3.3% of everything screened. Calls follow the shape of the dose curve; as a rule, active = well fitted curve in the direction sought with a large enough effect; inconclusive = small, poorly fitted or top-dose-only effect, or another doubt; inactive = no such curve, though single readings can be large; an effect the other way counts as inactive or inconclusive. % is scaled to controls: 0 for no effect and ±100 for the full control effect; potency is read from the fitted curve at half-maximal effect.
SMILES,Luc counter,NPSR antagonist,Tau fibril FP,Tau fibril ThT,Tau fluor counter
CCN1CCN(Cc2nc3cc(NC(=O)c4cccc([N+](=O)[O-])c4)ccc3n2CC)CC1,·,·,2.3%,-12.3%,-12.5%
O=C(CSc1nc(Nc2ccccc2)nc(N2CCOCC2)n1)Nc1ccc([N+](=O)[O-])cc1,-1.2%,?,?,?,12.6µM*[quencher]
CC1=NN(C(N)=S)C(=O)C1N=Nc1cccc(C)c1 (stereo unspecified),·,-1.8%,0.3%,?,-12.8%
C[C@H]1C(c2ccccc2)=NN(c2ccccc2)[C@@H]1CO,1.8%[39.9 µM],·,?,?,?
CC(=O)Oc1cccc(/C=C2\Sc3ccccc3C2=O)c1,·,44.4%,-8.3%,10µM*,?
COc1cc2ncc3c(-c4ccc(C)cc4)nn(-c4ccc(F)cc4F)c3c2cc1OC,·,·,?,-13.7%,-20.6%
CCCCN(C)CCNC(=O)C1CCN(c2nc3ccc(CC)cc3s2)CC1,·,·,-1.8%,-15.8%,-15.0%
Oc1ccc(N=Nc2cccc(Cl)c2)cc1C=Nc1ccc(N2CCOCC2)cc1,0.8%,?,-7.4%,?,-14.6%
CCCC(=O)Nc1ccc(C(=O)N/N=C/c2ccc([N+](=O)[O-])o2)cc1,2.8%,-19.0%,-4.6%,8.91µM*,-21.2%
O=C1S/C(=C\c2ccc(N3CCOCC3)o2)C(=O)N1Cc1c(F)cccc1Cl,-0.2%,?,3.6%,?,-9.9%
CCc1ccc(N(CC)C(=O)Cn2nc(Cc3cccnc3)c3ccccc3c2=O)cc1,·,·,-0.9%,-7.2%,-7.5%
S=C(NCc1ccc2c(c1)OCO2)Nc1ccc(-c2nc3ccccc3[nH]2)cc1,-2.4%,-16.4%,?,?,12.6µM*[quencher]
Cc1cc(N2CCN(C)CC2)nc2ccc(NC(=O)Nc3ccccc3Br)cc12,·,·,?,12.6µM*,12.6µM*[quencher]
Cc1ccccc1NC(=O)C(=Cc1ccc(C(=O)O)cc1)C(=O)Nc1ccccc1C,3.8%,3.98µM*,2.6%,?,-3.9%
CCn1c(C)c(C(C)=O)c(N2CCN(c3ccccc3)CC2)nc1=S,0.8%,-16.0%[46.1 µM],?,22.4µM*,-19.0%
Cc1nc(N=Nc2ccc(O)cc2)n[nH]1,·,-22.6%,-6.8%,-14.3%,-2.3%
O=C(Nc1ccccc1C(=O)N/N=C/c1ccco1)c1ccc(F)cc1,7.08µM*,-5.8%,-3.1%,-12.7%,?
C=COCCn1c(=N)n(CCC)c2ccccc21,·,-2.9%[46.1 µM],28.2µM*,-4.2%,?
c1ccc(-c2nnc3sc(-c4csc5c4CCCC5)nn23)cc1,-4.6%,10µM*,?,?,-19.8%
CCN(CC)c1ccc(/C=C2/C(=O)c3ccc(C(=O)O)cc3C2=O)cc1,-11.0%,-51.0%,?,3.16µM*,-11.0%
O=CN/C=C/c1cc(O)ccc1O,·,59.1%,?,25.1µM*,28.2µM*[quencher]
COc1cc(NS(=O)(=O)c2ccc(NS(=O)(=O)c3ccccc3)cc2)nc(OC)n1,11.3%,-9.9%[46.1 µM],-4.6%,3.8%,-0.5%
COc1ccc(CNc2ncnc3c2[nH]c2ccccc23)cc1,·,16.6%[7.67 µM],-0.5%,?,20µM*[quencher]
O=C(Nc1ccccc1)Nc1ncc([N+](=O)[O-])s1,-5.6%,-47.5%,0.6%,17.8µM*,?
O=C(Nc1nc2ccc(F)cc2s1)c1ccccn1,11.2µM*,-41.0%,3.1%,?,-15.4%
SMILES,Luc counter,NPSR antagonist,Tau fibril FP,Tau fibril ThT,Tau fluor counter
CN(C)c1ccc(CNC(=O)C2CCCN(S(=O)(=O)c3ccc4c(ccn4C)c3)C2)cc1 (stereo unspecified),·,·,6.5%,3.6%,-19.2%
CCCc1nc(SC)ncc1C(=O)N1CCN(c2ccc(Cl)cc2)CC1,·,·,0.4%,-15.1%,-13.9%
COc1cccc(NC2=C(C#N)C(=O)NC(c3cccc(OC)c3O)S2)c1 (stereo unspecified),·,-1.5%,?,31.6µM*,-24.0%
Oc1ccc(/C=C/c2cc(O)cc(O)c2)cc1,-0.3%,-27.7%,?,10µM*,?
CCOC(=O)c1c(S(=O)(=O)N2CCC(C(=O)Nc3ccc(OCC)cc3)CC2)c(C)n(C)c1C,·,·,-1.5%,11.2%,18.4%
CCCC(=O)Nc1nc(C)c(-c2csc(Nc3ccccc3C)n2)s1,1.4%,-12.4%[46.1 µM],?,?,-26.3%
N#C/C(=C\c1ccc([N+](=O)[O-])o1)c1nc2ccccc2[nH]1,1.3%,3.98µM*,?,7.08µM*,11.2µM*[quencher]

# Bioassay records as filed in PubChem BioAssay.
